Shown are actives, neighbours in structure and some others; about 2.4% of the full set was active somewhere.
M1 ag parental: nonselective activator or artifact in parental CHO-K1 cells | Fluo-8 calcium fluorescence; scaled to maximal ATP response, vehicle zero | activation, % at 3 µM | 360,000 tested, 0.48% active | AID 602248; in the data active = activation above about 15%;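 also: untransfected CHO-K1 host cells lacking M1 receptor as counterscreen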
CHO-K1 Ca antag: counter-screen for M1 antagonists: effect in parental CHO-K1 cells; ATP-induced calcium, Fluo-8 fluorescence; inhibition, % at 3 µM; 360,000 tested, 0.6% active; AID 602250;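 active = inhibition above a per-plate cutoff, the plate's mean sample inhibition plus 3 SD, cut at about 24% in these data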;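 also: 0% = DMSO plus EC80 ATP and 100% = DMSO alone without ATP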
CHRM1 antagonist: human CHRM1 antagonism; 360,000 tested, 1.3% active; CHO-K1 hM1, Fluo-8 calcium fluorescence, ACh EC80 antagonist; inhibition, % at 3 µM;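 active = percent inhibition above its own plate's cutoff, namely the mean of that plate's compound wells plus 3 SD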;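 also: peak over basal fluorescence ratio during 140 s after agonist addition; 0% = ACh EC80 plus DMSO and 100% = DMSO alone without agonist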
Target sequence (P11229 whole entry, looked up): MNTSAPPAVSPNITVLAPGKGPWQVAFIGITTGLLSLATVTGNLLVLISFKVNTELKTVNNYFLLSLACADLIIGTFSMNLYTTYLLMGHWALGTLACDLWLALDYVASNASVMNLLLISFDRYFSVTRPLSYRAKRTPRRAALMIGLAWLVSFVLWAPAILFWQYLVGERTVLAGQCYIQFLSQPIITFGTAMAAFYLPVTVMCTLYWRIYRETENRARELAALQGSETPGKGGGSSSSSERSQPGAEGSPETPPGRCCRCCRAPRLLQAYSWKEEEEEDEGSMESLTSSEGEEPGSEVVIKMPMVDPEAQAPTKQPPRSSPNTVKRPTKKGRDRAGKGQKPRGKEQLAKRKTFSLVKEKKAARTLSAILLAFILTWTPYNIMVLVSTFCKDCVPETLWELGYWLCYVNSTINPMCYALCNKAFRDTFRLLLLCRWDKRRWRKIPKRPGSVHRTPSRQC
M1 ag: agonists of human M1 muscarinic receptor; AID 588814; CHO-K1 hM1, Fluo-8 calcium fluorescence, agonist mode; 0% DMSO, 100% acetylcholine EC100; P11229; 360,000 tested, 0.33% active; activation, % at 3 µM;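 active = activation above the run's mean compound activation plus 3 SD, cut at about 16% in these data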;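 also: peak over basal fluorescence ratio within a 140 s kinetic read after compound addition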
M1 PAM parental: nonselective activator or artifact in parental CHO-K1 calcium assay; ATP EC20, Fluo-8 calcium fluorescence; 0% at ATP EC20, 100% at ATP max; activation, % at 3 µM; 360,000 tested, 0.02% active;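 active = activation above the run cutoff, the mean activation of all test compounds plus 3 SD, cut at about 40% in these data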;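 also: peak over basal fluorescence ratio in a 140 s read after ATP addition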
M1 PAM: human CHRM1 positive allosteric modulation; CHO-K1 hM1, Fluo-8 calcium fluorescence, ACh EC20; 0% = ACh EC20, 100% = maximal ACh; activation, % at 3 µM; 360,000 tested, 0.088% active; AID 588819; in the data active = activation above about 19%, passing the limit was not always enough
Starred values were filed as active, the others as inactive; . = no result given.

SMILES	M1 ag parental	CHO-K1 Ca antag	CHRM1 antagonist	M1 ag	M1 PAM parental	M1 PAM
Cc1ccc(NC(=O)C=NOCC(=O)Nc2cc(C)cc(C)c2)cc1	1	-10	8	-7	15	-2
C[C@]12CCC(=O)C=C1CC[C@@H]1[C@@H]2[C@@H](O)C[C@@]2(C)[C@H]1CC[C@]2(O)C(=O)COC(=O)CCC(=O)O	1	2	-29	-4	4	6
Cc1ccc(C)c(Cn2nnc(C(=O)Nc3ccc4c(c3)OCCO4)c2N)c1	14	19	8	28*	-25	5
Cc1nnc2n(c1=O)C(CS(=O)(=O)c1ccc3ccccc3c1)CS2 (stereo not given)	15*	6	-8	-5	11	7
CCN(CC)c1cc2c(c3c1ccn3C)C1CCC2C1 (stereo not given)	0	25*	23	-9	0	-11
CN(C)c1ccc2nc3c(=O)[nH]c(=O)nc-3n(CC(O)C(O)C(O)CO)c2c1 (stereo not given)	10	-2	15	18*	-9	-5
O=C(O)COCC(=O)N1CCN(C(c2ccccc2)c2ccccc2)CC1	5	6	58*	-3	3	-22
O=C(CSc1nnc(Cn2nnc3ccccc32)o1)N(Cc1ccc(F)cc1)c1ccccc1	11	25*	26	-2	9	-10
Cc1ccc(-n2c3nc(=O)[nH]c(=O)c-3cc3cc([N+](=O)[O-])ccc32)cc1C	0	-1	30*	-10	11	-28
Cc1cc(=O)[nH]c(SCC(=O)N2CCCCC2)n1	1	-18	-13	3	22	9
CC(C1CC1)N(Cc1ccccc1)C(=S)Nc1ccccc1Cl (stereo not given)	18*	-15	5	-5	20	-1
CC1CCN(CCOc2cccc(Br)c2)CC1	2	-6	9	-9	24	-5
COC(=O)c1ccc(CSc2ccc3nnc(-c4cccc(F)c4)n3n2)o1	1	12	38*	-11	-7	-19
Cc1cc(N2CCN(c3ccccn3)CC2)n2nc(C)nc2n1	0	12	-3	-2	-4	6
CCCN1CCN(CCCNC(=O)c2cc3c(=O)[nH]c4ccccc4c3s2)CC1	0	-9	12	21*	10	-7
COCCCNC(=O)C(=O)C1C(=O)Nc2ccccc21 (stereo not given)	-1	-3	2	-1	12	10
COC(=O)C(Cc1ccc(OC(=O)c2ccc(Cl)cc2)cc1)N1Cc2ccccc2C1=O (stereo not given)	9	34*	21*	3	2	-15
COCCCn1c(SCC(=O)N2CCCC2=O)nc2ccccc2c1=O	1	-5	-12	-2	7	4
O=C(NCc1ccc(F)cc1)Nc1ccc(Cl)cc1	12	-1	2	0	-5	4
CCCCN(C)C1=CC2=CC(=C(C#N)C#N)CCC2CC1 (stereo not given)	578*	92*	101*	670*	-17	-28
O=C(CC1Nc2ccccc2NC1=O)Nc1ccc2c(c1)OCO2 (stereo not given)	0	28*	5	-6	-18	-6
CC(C)c1cc(NCCOCCO)n2c(nc3ccccc32)c1C#N	0	-6	-5	-5	-4	5
O=S(=O)(c1ccc(NC(=S)NN=Cc2ccccc2O)cc1)N1CCCCC1	1	0	2	0	-4	-8
CCOC(=O)[C@]12CCC=C1N(Cc1ccc(Cl)cc1Cl)C(=O)[C@H](CC(=O)NCc1cccc(C(F)(F)F)c1)C2	1	-10	.	.	14	.
COc1ccc(S(=O)(=O)N2CCC(C(=O)NCCC(=O)NCc3cccnc3)CC2)cc1	0	13	-8	2	-9	10
SMILES	M1 ag parental	CHO-K1 Ca antag	CHRM1 antagonist	M1 ag	M1 PAM parental	M1 PAM
CC(C)C(=O)N[C@H]1CCC2C3CC=C4C[C@@H](O)CC[C@]4(C)C3CC[C@@]21C (stereo not given in full)	0	-5	-17	-7	6	11
COc1ccc(-c2nn(-c3ccccc3)cc2/C=N/NC(=O)c2ccc(Br)o2)cc1	3	-9	44*	4	10	-17
COc1ccc(CN(C(=O)c2cc3ccccc3oc2=O)C2CCS(=O)(=O)C2)cc1OC (stereo not given)	1	1	8	-5	-7	-5
CCOC(=O)Cc1csc(NC(=O)c2sc3nc4c(C)cc(C)cc4cc3c2N)n1	2	-11	32*	-1	11	-20
C[N+](C)(C)CCCCCC[N+](C)(C)C	2	2	-33	1	18	6
COc1cc(/C=N/NC(=O)c2ccccn2)ccc1OC(=O)c1ccc(Br)cc1	2	-17	-4	0	-1	1
CN1CCN(C(=O)CSc2nc(-c3ccncc3)ccc2C#N)CC1	1	19	26*	-4	-1	-10
Nc1nc(N)c2c(ccc3c2ccn3Cc2cccc([N+](=O)[O-])c2)n1	1	2	43*	-13	16	-31
CC1CC(C)(C)OC(C[N+]2(C)CCCCC2)O1 (stereo not given)	2	-13	35*	-6	25	-15
CN(C)c1ccc(CNC(=O)C2(C)Cc3c(-c4cccc(C(F)(F)F)c4)ccnc3O2)cc1 (stereo not given)	0	-13	-11	-6	1	4
OC(CCN1CCCCC1)(c1ccccc1)C1C[C@@H]2C=C[C@H]1C2 (stereo not given in full)	0	-1	99*	-9	12	-26
CCOC(=O)/C=C1\SCC(=O)N1CC(=O)NC12CC3CC(CC(C3)C1)C2	0	24*	18	-2	-6	-9
CC(C)c1ccc2c(c1)C1(NN=C(c3ccccc3)S1)C(=O)N2 (stereo not given)	0	0	30*	-5	-9	-11
Cc1ccc2oc(C(=O)N3CCN(CC(=O)NC(C)C)CC3)c(C)c2c1	0	-1	-16	-5	16	12
CC1CCCC(C)N1C(=O)c1cc(F)c(F)cc1Cl (stereo not given)	1	-3	-4	-7	5	1
COc1ccccc1CCC(=O)OCC(=O)Nc1c(C)nn(-c2ccccc2)c1C	4	-5	-19	1	13	1
CSc1nsc(SC)c1C(=O)OCC(F)(F)F	0	-18	-52	-1	22	24*
CN(CC(=O)Nc1ccccc1Br)C(=O)CNC(=O)c1cccs1	0	9	34*	-2	-18	-4
Cc1ccc2cccc(NC(=S)NC(=O)c3c(Br)cnn3C)c2n1	0	26*	19	-2	-8	-7
Cc1ccc(-c2nnn(CC(=O)N3CCN(c4ccccc4)CC3)n2)o1	1	-18	-21	4	8	30*
O=C(CN1CCc2cc3c(cc2C1)OCCCO3)Nc1ccc(S(=O)(=O)N2CCCC2)cc1	3	-15	50*	-3	15	-22

Screening data deposited in PubChem by The Scripps Research Institute Molecular Screening Center.
